The source of these data is PubChem BioAssay (NCATS).

A number with no mark means an inactive call. Results filed as inconclusive are left out. Entries that show only a call come without a potency. Activity calls are given as the source filed them. Unless noted, the call rests on the fitted dose curve; in most records, active means well fitted curve in the direction sought with a large enough effect; inconclusive means small, poorly fitted or top-dose-only effect, or another doubt; inactive means no such curve, though single readings can be large; an effect the other way counts as inactive or inconclusive.

Assay [1] addresses Cytochrome P450 2C9 (Homo sapiens) (UniProt P11712). The experiment in a line: qHTS Assay for Inhibitors and Substrates of Cytochrome P450 2C9 (AID 883). Further: nearly all actives have a fitted effect of over 60% in size. Further: potency means the concentration at half of the fitted maximal effect. In outline:
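Signal: luciferase luminescence reporting luciferin produced by CYP2C9. Conditions: 10nM enzyme, Luciferin-H 100uM at KM, 25mM KPO4, 37C, 60 min NADPH-driven reaction. Reference: 57uM sulphaphenazole as 100% inhibition.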

The target in assay [2] is Cytochrome P450 2D6 (Homo sapiens) (UniProt P10635). The experiment in a line: qHTS Assay for Inhibitors and Substrates of Cytochrome P450 2D6 (AID 891). Further: potency means the concentration at half of the fitted maximal effect; nearly all actives have a fitted effect of over 60% in size. In outline: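 Luminescent read-out of luciferin formed by 5 nM human CYP2D6 demethylating 30 uM Luciferin-ME EGE (Km level) over 60 min at room temperature after NADPH regeneration addition. Data normalized to full inhibition by 1.43 uM quinidine.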
Cytochrome P450 2D6 (Homo sapiens), sequence (P10635 whole entry, looked up): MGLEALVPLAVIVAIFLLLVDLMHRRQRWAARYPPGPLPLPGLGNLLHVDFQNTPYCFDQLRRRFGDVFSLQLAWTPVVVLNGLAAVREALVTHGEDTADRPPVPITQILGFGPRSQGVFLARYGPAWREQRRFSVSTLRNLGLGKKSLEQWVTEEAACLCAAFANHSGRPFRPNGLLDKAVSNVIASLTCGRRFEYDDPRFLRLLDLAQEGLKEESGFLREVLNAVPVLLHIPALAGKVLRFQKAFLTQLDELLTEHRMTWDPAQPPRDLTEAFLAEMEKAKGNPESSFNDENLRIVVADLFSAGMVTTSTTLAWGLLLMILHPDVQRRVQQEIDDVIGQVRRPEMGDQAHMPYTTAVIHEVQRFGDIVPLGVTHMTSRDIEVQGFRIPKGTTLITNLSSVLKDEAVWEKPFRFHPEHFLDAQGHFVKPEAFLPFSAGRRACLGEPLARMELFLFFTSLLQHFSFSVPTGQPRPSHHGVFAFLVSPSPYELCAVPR

Assay [3] can be described thus: Confirmation and Secondary Assay for Modulators of Hemoglobin Beta Chain Splicing at IVS2 705 locus (AID 930).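 Further: HeLa cells stably expressing the EGFP-705 splicing reporter; GFP fluorescence per well restored by corrected splicing of the IVS2-705 intron in EGFP; series mostly up to about 46 µM.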 In outline:
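Per-well GFP, captured at 1 x 8 µm resolution with 488 nm excitation, served as the read-out for HeLa EGFP-705 cells incubated 2 days with test compound versus DMSO.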

Assay [4] is described as follows: Confirmation and Secondary Assay for Modulators of Hemoglobin Beta Chain Splicing at IVS2 654 locus (AID 910).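 Further: HeLa cells stably carrying EGFP split by mutant beta-globin IVS2-654 intron.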 In outline: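 HeLa cells stably expressing EGFP interrupted by β-globin IVS2-654 intron, seeded overnight in Opti-MEM/2% FCS, then treated 2 days at 37 °C. Restored splicing read as total peak GFP intensity per well by laser scanning cytometry (488 nm excitation, 500–520 nm emission); 500 nM antisense PNA as control.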

Assay [5] has as its target Cytochrome P450 2C19 (Homo sapiens) (UniProt P33261). The assay can be described thus: qHTS Assay for Inhibitors and Substrates of Cytochrome P450 2C19 (AID 899). Further: nearly all actives have a fitted effect of over 60% in size. Further: potency means the concentration at half of the fitted maximal effect. In outline: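 Signal comes from luciferase acting on luciferin released by CYP2C19-mediated hydroxylation of Luciferin-H EGE, 10uM (KM). Assay mix: 5nM enzyme, 50mM KPO4; 60 min at 37C with NADPH regeneration. Data normalized against 57uM ketoconazole.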

The nature of assay [6]: qHTS Assay for Identification of Small Molecule Agonists for Hypoxia Response Element Signaling Pathway (AID 914; active means well fitted activation curve with a large enough effect in the signal ratio, with a control signal flat, not every such curve was filed as active; the % refers to the signal ratio; further: potency means the concentration at half of the fitted maximal effect). The note with it: ME-180 (cervical carcinoma) HRE-bla reporter, beta-lactamase ratio, CoCl2, 17 h; activation: active compounds read high. In outline: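 In Opti-MEM containing 0.5% dialyzed FBS and 10 mM HEPES, ME-180 HRE-bla cells received a compound titration and EC50 CoCl2. They were incubated 17 hours, then CCF4-loaded 2.5 hours at room temperature before ratio reading.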

The target in assay [7] is DNA dC->dU-editing enzyme APOBEC-3G (Homo sapiens) (UniProt Q9HC16). The assay can be described thus: qHTS for inhibitors of Vif-A3G interactions: Validation (AID 588379). In outline: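 Yellow fluorescence (Ex 488, Em 500-530) of Vif-coexpressing HeLa A3G-eYFP cells, scanned by Acumen cytometer, reports blocked A3G degradation. Cells plated at 700/well overnight at 37 deg C before compound addition, then a further overnight compound incubation at 37 deg C.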
DNA dC->dU-editing enzyme APOBEC-3G (Homo sapiens), sequence (Q9HC16 whole entry, looked up): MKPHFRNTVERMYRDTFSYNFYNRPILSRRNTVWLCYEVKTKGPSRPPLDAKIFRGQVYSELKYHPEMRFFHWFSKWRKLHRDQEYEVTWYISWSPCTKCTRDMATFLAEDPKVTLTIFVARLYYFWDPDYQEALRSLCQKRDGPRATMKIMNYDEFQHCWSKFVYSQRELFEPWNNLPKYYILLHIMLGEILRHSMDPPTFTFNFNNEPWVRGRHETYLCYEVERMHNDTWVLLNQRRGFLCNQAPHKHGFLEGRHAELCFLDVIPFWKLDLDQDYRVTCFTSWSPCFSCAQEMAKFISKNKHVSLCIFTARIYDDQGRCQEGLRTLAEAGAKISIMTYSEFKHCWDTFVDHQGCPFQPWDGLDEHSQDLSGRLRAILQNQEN

Assay [8] concerns the target Dual specificity protein kinase CLK4 (Homo sapiens) (UniProt Q9HAZ1). The experiment in a line: qHTS Assay for Inhibitors of CDC-like Kinase 4 (ADP-Glo Assay) (AID 1771). Further: nearly all actives have a fitted effect of over 70% in size. In outline:
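25 nM Clk4, 100 uM RS peptide, 1 uM ATP (final); 2 mM MgCl2, 0.5 mM EGTA, 2.5 mM DTT, 0.01% Triton X-100; 1 hr RT. ADP-Glo readout: ATP depletion 45 min, conversion/luciferase 30 min, luminescence.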

Cytochrome P450 2C9 (Homo sapiens), sequence (P11712 whole entry, looked up): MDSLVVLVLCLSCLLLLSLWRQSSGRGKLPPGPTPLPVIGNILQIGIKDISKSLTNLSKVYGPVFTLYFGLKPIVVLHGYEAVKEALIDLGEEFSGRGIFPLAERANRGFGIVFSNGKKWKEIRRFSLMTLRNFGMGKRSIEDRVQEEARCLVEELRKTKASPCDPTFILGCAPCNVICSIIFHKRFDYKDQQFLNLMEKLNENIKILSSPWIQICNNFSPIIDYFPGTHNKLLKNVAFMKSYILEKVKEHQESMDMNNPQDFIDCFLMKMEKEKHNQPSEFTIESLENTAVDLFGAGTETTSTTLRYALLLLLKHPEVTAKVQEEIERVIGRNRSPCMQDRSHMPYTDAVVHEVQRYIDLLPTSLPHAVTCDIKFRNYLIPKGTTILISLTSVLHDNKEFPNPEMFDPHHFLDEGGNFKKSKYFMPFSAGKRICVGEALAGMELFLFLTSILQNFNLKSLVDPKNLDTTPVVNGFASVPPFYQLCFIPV
Dual specificity protein kinase CLK4 (Homo sapiens), sequence (Q9HAZ1 whole entry, looked up): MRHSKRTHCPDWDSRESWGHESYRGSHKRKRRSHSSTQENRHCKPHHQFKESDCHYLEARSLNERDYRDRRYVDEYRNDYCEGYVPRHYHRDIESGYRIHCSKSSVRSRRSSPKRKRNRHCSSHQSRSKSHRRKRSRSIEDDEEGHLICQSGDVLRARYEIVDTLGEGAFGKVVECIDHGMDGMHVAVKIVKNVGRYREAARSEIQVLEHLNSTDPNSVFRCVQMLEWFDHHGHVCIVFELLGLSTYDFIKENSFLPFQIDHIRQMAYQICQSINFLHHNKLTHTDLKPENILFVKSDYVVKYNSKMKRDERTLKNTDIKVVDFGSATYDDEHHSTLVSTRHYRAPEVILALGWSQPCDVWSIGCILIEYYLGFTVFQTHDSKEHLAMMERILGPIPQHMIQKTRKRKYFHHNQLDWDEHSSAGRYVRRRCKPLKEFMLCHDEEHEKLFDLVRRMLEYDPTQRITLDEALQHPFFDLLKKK
Cytochrome P450 2C19 (Homo sapiens), sequence (P33261 whole entry, looked up): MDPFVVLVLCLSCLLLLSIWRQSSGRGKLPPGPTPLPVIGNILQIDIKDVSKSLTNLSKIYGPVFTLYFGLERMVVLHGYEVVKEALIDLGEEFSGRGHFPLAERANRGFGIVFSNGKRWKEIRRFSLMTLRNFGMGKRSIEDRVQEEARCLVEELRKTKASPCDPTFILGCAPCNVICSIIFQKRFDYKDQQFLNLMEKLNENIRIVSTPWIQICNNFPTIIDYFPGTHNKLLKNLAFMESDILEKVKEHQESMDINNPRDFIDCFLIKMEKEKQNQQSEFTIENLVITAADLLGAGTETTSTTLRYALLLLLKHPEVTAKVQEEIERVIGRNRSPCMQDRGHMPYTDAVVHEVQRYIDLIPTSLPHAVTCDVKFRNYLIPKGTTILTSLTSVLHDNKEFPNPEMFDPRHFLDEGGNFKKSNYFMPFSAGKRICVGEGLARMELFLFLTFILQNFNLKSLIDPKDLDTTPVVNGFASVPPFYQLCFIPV

For the compound `Cc1cnc(CNc2ncnc3ccc(-c4ccccc4CN(C)C)cc23)cn1`, in assay [1], the activity change, negative = inhibition is 39% [at 2.29 µM]. Also, the Potency in assay [2] is 2.51 µM (active). Further, the outcome in assay [3] was inactive.

As for `Cn1cccc1C(=O)N1CCC2(CCCN(Cc3ccncc3)C2)CC1`, the values for the Potency in assay [1] and in assay [2] were 1.58 µM (active) and 7.94 µM (active), respectively.

With `CNc1ncnc2ccc(-c3cccc(NS(C)(=O)=O)c3)cc12`, the Potency entry in assay [4] is “inactive”. For the same compound, in assay [3], the compound was called inactive.

Take `Cc1cccc(CNc2ncnc3ccc(-c4c(C)noc4C)cc23)c1`: the Potency in assay [5] was 5.01 µM (active). Also, the Potency entry in assay [4] was “inactive”. Further, the compound was classed as inactive in assay [3].

Take `Cc1noc(C)c1-c1nc(N2CCOCC2)c2ccccc2n1`: in assay [4], the Potency result is “inactive”. For the same compound, the compound was called inactive in assay [3].

For `CC(=O)NCCNc1nc(-c2ccc(N(C)C)cc2)nc2ccccc12`, the call in assay [3] was inactive.

In the case of `CN(C)c1ccc(-c2nc(N(C)C)c3ccccc3n2)cc1`, the activity change, negative = inhibition in assay [1] is 118% [at 2.29 µM]. For the same compound, the Potency in assay [2] was 7.94 µM (active). The call in assay [3] was inactive.

Consider `O=C(c1ccco1)N1CCC2(CCN(Cc3ccccc3)CC2)CC1`, for which the Potency in assay [2] was 3.98 µM (active).

With `CS(=O)(=O)Nc1cccc(-c2nc(NCCN3CCOCC3)c3ccccc3n2)c1`, in assay [4], the Potency result was “inactive”. In assay [3], the result was inactive.

Regarding `COc1ccc(CNc2nc(-c3ccoc3)nc3ccccc23)c(OC)c1`, the result in assay [3] was inactive.

With `Cc1cnc(CNc2ncnc3ccc(-c4cccc(C#N)c4)cc23)cn1`, the Potency result in assay [4] was “inactive”. The compound was called inactive in assay [3].

Turning to `Cc1cnc(CNc2cc(-c3ccoc3)ncn2)cn1`, the Potency entry in assay [4] was “inactive”. Besides, the outcome in assay [3] was inactive.

As to `O=C(c1cc(C(F)(F)F)cc(C(F)(F)F)c1)N1CCC2(CC1)CN(c1ccncc1)C2`, the Potency in assay [1] was 3.98 µM (active).

Take `COc1ccc(CNc2cc(-c3ccccc3CN(C)C)ncn2)c(OC)c1`: the result in assay [3] was inactive.

For `CN(C)Cc1ccccc1-c1nccc(NCc2cccs2)n1`, in assay [2], the Potency was 1.58 µM (active). In addition, the Potency entry in assay [4] is “inactive”. Besides, the call in assay [3] was inactive.

On to `CC(=O)NCCNc1ncncc1-c1ccccc1C(F)(F)F`, for which the Potency entry in assay [4] is “inactive”. Moreover, in assay [3], the compound was classed as inactive.

On to `CNc1nc(-c2ccccc2C(F)(F)F)nc2ccccc12`, for which the Potency entry in assay [4] was “inactive”. Also, the compound was called inactive in assay [3].

Consider `CS(=O)(=O)Nc1cccc(-c2ccc3ncnc(NCc4cccnc4)c3c2)c1`, for which, in assay [5], the Potency is 0.0501 µM (active). Moreover, the Potency entry in assay [4] was “inactive”. For the same compound, the activation in assay [6] was -27.3%. Further, the call in assay [3] was inactive.

Consider `COc1ccc(Oc2ncc3nc(-c4ccc(F)cc4)c(=O)n(C)c3n2)cc1`, for which the activation in assay [6] was 16.5%.

With `N[C@H](C(=O)O)c1ccc(O)c(C(=O)O)c1`, the Potency entry in assay [5] is “inactive”. Besides, in assay [7], the call was inactive.

Take `COc1ccc(-n2c(=O)c(-c3ccc(Cl)cc3)nc3cnc(N(C)C)nc32)cc1`: in assay [6], the Potency was 3.16 µM (active). In addition, the Potency entry in assay [8] was “inactive”.

On to `Clc1cccc2c1CN(C1=NCCN1)C2`, for which the compound was classed as inactive in assay [7].

As for `CS(=O)(=O)c1ccc(Cn2c3c(c4cc(F)cc(F)c42)CCC[C@H]3CC(=O)O)cc1`, the Potency result in assay [1] is “inactive”. Further, the result in assay [7] was inactive.

For the compound `Cc1cc(OC(=O)c2c(C)cc(O)cc2O)cc(O)c1C(=O)O`, in assay [4], the Potency entry is “inactive”. Also, the result in assay [3] was inactive.

For the compound `COc1cccc(Cn2c(=O)c(-c3ccc(F)cc3)nc3cnc(N4CCOCC4)nc32)c1`, the Potency result in assay [5] and in assay [8] was “inactive” each time. Further, in assay [6], the Potency was 3.16 µM (active).

For `COCCNc1nc(-c2ccccc2C)nc2ccccc12`, the Potency entry in assay [4] is “inactive”. For the same compound, the compound was called inactive in assay [3].

Take `O=C(c1cccc(F)c1)N1CCC2(CCCN(c3cccc(-c4ccccc4)c3)C2)CC1`: the Potency in assay [5] is 7.94 µM (active).

For the compound `O=c1c(-c2cc(F)cc(F)c2)nc2cncnc2n1Cc1ccccc1Cl`, the Potency is 3.98 µM (active) in assay [1] and 1.58 µM (active) in assay [5]. Further, the Potency result in assay [8] was “inactive”.

Consider `Cn1cccc1C(=O)N1CCC2(CCCN(c3cccc(-c4ccccc4)c3)C2)CC1`, for which the Potency in assay [1] was 3.98 µM (active).

Take `N#CCCn1c(=O)c(-c2cccs2)nc2cnc(N3CCOCC3)nc21`: the activation in assay [6] is 21.6%. The Potency result in assay [8] is “inactive”.

With `COc1cccc(-c2ccc3ncnc(NCc4ccccc4OC)c3c2)c1`, in assay [4], the Potency entry is “inactive”. Besides, in assay [3], the result was inactive.

For the compound `COc1ccc(CNc2cc(-c3ccccc3C)ncn2)c(OC)c1`, the activation in assay [6] is 2.85%.

For the compound `CN(C)c1ncc2nc(CCc3ccccc3)c(=O)n(Cc3ccc(F)cc3)c2n1`, the Potency in assay [5] is 0.794 µM (active).

For the compound `O=C1C=C(O)c2ccccc2C1=O`, the Potency entry in assay [4] was “inactive”. The outcome in assay [3] was inactive.

For `CCCCCCCCCCCCCC(=O)O[C@H](CC(=O)O)C[N+](C)(C)C`, the result in assay [7] was inactive.
